From paper PMC4552634, “A New Set of Chemical Starting Points with Plasmodium falciparum Transmission-Blocking Potential for Antimalarial Drug Discovery” (PLoS ONE, 2015)
The whole screen tested about 13,000 compounds, of which about 3,200 (25%) showed an effect of 50% or more. The list shows a part of the results.

Tested on: P. falciparum stage V gametocytes
Parameters: BacTiter-Glo ATP luminescence viability of purified stage V gametocytes in 384-well plates, per cent inhibition versus DMSO
Conditions: 48 h, 5 µM; inhibitor

| SMILES | % Inhibition |
| --- | --- |
| CC(C)CNCc1ccc(-c2cccc(CN(CCCN3CCN(C)CC3)C(=O)/C=C/c3ccccc3)c2)cc1 [TCMDC-140542] | 91.48% |
| c1ccc2c(c1)cc(CNCCCN1CCN(CCCNCc3cc4ccccc4c4ccccc34)CC1)c1ccccc12 [TCMDC-137914] | 113.5% |
| COc1ccc(CCNc2nc(NCCc3cnc[nH]3)nc(NCc3cccc4ccccc34)n2)cc1OC [TCMDC-139244] | 77.02% |
| CCOC(=O)c1ccc(NC(=O)NC2CCN(CCCCCNC(=O)/C=C/c3ccc(Cl)c(Cl)c3)C2)cc1 (stereo not shown) [TCMDC-139526] | 12.95% |
| O=C1COc2cc(Cl)c(CNC3CCN(CCc4ccnc5c(F)cc(F)cc45)CC3)nc2N1 [TCMDC-141732] | -3.632% |
| C#CC[C@@H](NC(N)=O)C(=O)O [TCMDC-131404] | -1.405% |
| O=S(=O)(c1cc2ccccc2s1)N(CCC(O)(C(F)(F)F)C(F)(F)F)Cc1cccc(O)c1 [TCMDC-133477] | 95.75% |
| O=C(NCc1cccc(F)c1)Nc1cccc(-c2cccc(-c3nc4ccccc4[nH]3)c2)c1 [TCMDC-133290] | 0.3342% |
| CN1CCC(NC(=O)c2cccc(Nc3cc(Nc4cccc(Br)c4)ncn3)c2)CC1 [TCMDC-124773] | -81.1% |
| O=C(NCCCCN1CCC(O)(c2ccc3c(c2)OCO3)CC1)c1ccc(NC(=O)c2ccc(Cl)cc2)cc1 [TCMDC-138356] | -1.021% |
| O=C(Nc1ccc(S(=O)(=O)N2CCCCC2)cc1)c1cc(-c2ccccc2O)n[nH]1 [TCMDC-124310] | -14.76% |
| Fc1ccc(C(OCC2CCCN(Cc3cccc4cccnc34)C2)c2ccc(F)cc2)cc1 (stereo not shown) [TCMDC-136044] | -14.61% |
| Cc1cc(C)c(S(=O)(=O)N2CCCCC(c3cccc(C(F)(F)F)c3)=N2)c(C)c1 [TCMDC-134550] | -57.26% |
| COc1ccc(OC)c(C(O)CNC(C)C)c1 (stereo not drawn) [TCMDC-124281] | 22.77% |
| Cc1cccc2nc(-c3ccc(-c4cccc(CNC(C)C)c4)s3)[nH]c12.O=C(O)C(F)(F)F [TCMDC-132743] | 8.329% |
| CCC[C@@H]([C@@H](CC1CCCCC1)C(=O)N[C@H](C(=O)Nc1nccs1)C(C)(C)SCCNC(=O)OCc1ccccn1)N(O)C=O [TCMDC-137794] | 19.2% |
| Cc1[nH]c2ccccc2c1CC1CCN(CC2CCN(C(=O)/C=C/c3ccc(Cl)c(Cl)c3)CC2)CC1 [TCMDC-140128] | -40.98% |
| COc1c(C2CCN(CCCCNC(=O)C=Cc3cc4cc(Cl)ccc4o3)CC2)ccc2c1CCCC2 [TCMDC-135062] | -50.69% |
| O=c1cc(NCCCNCc2cc3c(Cl)cccc3s2)[nH]c2ccccc12 [TCMDC-140333] | -87.93% |
| CCOC(=O)c1c(CN2CCCC2)n(-c2ccccc2)c2cc(Br)c(O)cc12 [TCMDC-124122] | -23.97% |
| CC(C)(C)NC(=O)c1ccc(Oc2ccc(OC(F)(F)F)cc2)c(NC(=O)C(C)(C)C)c1 [TCMDC-137270] | -22.87% |
| Fc1cccc(COc2ccc(Nc3ncnc4sc(C#CCNC5CCCC5)cc34)cc2Cl)c1 [TCMDC-138786] | -17.57% |
| COc1ccccc1C1CCN(CCN2CCC(NC(=O)c3ccc(-c4ccc(C#N)cc4)cc3)CC2)CC1 [TCMDC-138880] | -25.62% |

| SMILES | % Inhibition |
| --- | --- |
| Cc1cccc(C(=O)Nc2ccnc(N3CCC(N(C)Cc4cccc(O)c4)CC3)c2)c1 [TCMDC-134963] | 14.15% |
| COc1ccc(-c2cccc(NC(=O)c3ccc(C#N)cc3)c2)cc1CN(C)CCN(C)C [TCMDC-133341] | 14.59% |
| O=C(/C=C/c1ccc(CNCCN2CCOCC2)cc1)NCCc1ccccc1 [TCMDC-140901] | -18.05% |
| COc1cc(NC(=O)N2CCc3ccc(OCCN(C(C)C)C(C)C)cc32)cc(C(F)(F)F)c1 [TCMDC-140251] | 48.14% |
| O=c1cc(NCCCNCc2cc3ccc(Br)cc3s2)[nH]c2ccccc12 [TCMDC-140332] | -45.39% |
| Fc1ccc(CN2CCN(c3ncnc4cc(-c5ccccc5)sc34)CC2)cc1 [TCMDC-132385] | -47.67% |
| O=C(CCc1nc2c(cnn2-c2ccccc2)c(=O)[nH]1)NC1CCSc2ccccc21 (stereo not shown) [TCMDC-124875] | -14.45% |
| Nc1n[nH]c(-c2ccccc2Nc2ccnc3cc(-c4nccs4)ccc23)n1 [TCMDC-138301] | 14.85% |
| CC[C@H](C)CNC(=O)c1cncc(-c2ccc(CN3CCC(N4CCCC4)CC3)cc2)c1 [TCMDC-134234] | 36.3% |
| CCN(CC)CCN(Cc1ccc(-c2ccc(C(F)(F)F)cc2)cc1)C(=O)Cn1c(/C=C/c2ccco2)nc(=O)c2ccccc21 [TCMDC-140939] | 82.58% |
| COc1ccc(OC)c(-c2ccc(=O)n(CC(=O)Nc3cccc4ccccc34)n2)c1 [TCMDC-125146] | 85.63% |
| Fc1ccc2nc(Nc3nc(-c4ccccn4)cs3)sc2c1 [TCMDC-125540] | 71.85% |
| OCCN1CCN(Cc2cccc(-c3cccc(-c4nc5ccc(F)cc5[nH]4)c3)c2)CC1 [TCMDC-133035] | -22.3% |
| O=C(Nc1cccc(CN2CCCN(Cc3cccnc3)CC2)c1)c1cc2ccccc2s1 [TCMDC-141868] | 50.41% |
| Clc1ccc2c(NCc3ccc4c(c3)OCO4)ccnc2c1 [TCMDC-125106] | -11.41% |
| COc1cccc(C(=O)Nc2ccc(Oc3ccc(Cl)cc3)cc2)c1 [TCMDC-123807] | -8.512% |
| O=C(NC12CC3CC(CC(C3)C1)C2)C(=O)c1c[nH]c2ccccc12 [TCMDC-123481] | -3.925% |
| CCc1cc(C(=O)c2cccc(C)c2)c(NC(=O)CN2CCN(C(=O)c3ccco3)CC2)s1 [TCMDC-123646] | 4.148% |
| CN(C)Cc1ccc(-c2cc3c(Nc4ccc(OCc5cccc(F)c5)c(Cl)c4)ncnc3s2)[nH]1 [TCMDC-135468] | 11.16% |
| CN(CCCN(C)c1cc(NC(=O)c2cccc(F)c2)ccn1)Cc1cccc(O)c1 [TCMDC-134952] | -21.83% |
| Oc1ccccc1CNCC12CC3CC(CC(C3)C1)C2 [TCMDC-125554] | -22.39% |
| Cc1nc(-c2nc(NCCc3c(C)noc3C)ncc2-c2ccsc2)sc1C [TCMDC-125357] | 20.64% |
| CC1CN(c2ncc(-c3ccc(CNC4Cc5ccccc5C4)cc3)cn2)CC(C)N1 (stereo not drawn) [TCMDC-133769] | 77.63% |
